# Screens as filed in PubChem.
# Dicer inh: inhibitors of human Dicer processing of pre-microRNA; Q9UPY3; cat-ELCCA pre-miR-21 Dicer processing, chemiluminescence; hits give high values; z-score at 25 µM; 47,000 tested, 6% active; in the data active = z-score above about 3, passing the limit was not always enough;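 note: plate controls were vehicle for no effect and no enzyme for full effect; higher signal means more uncleaved substrate so more Dicer inhibition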
# Numbers without * were called inactive; ! = not active in a repeat. The sample as a whole holds a higher share of hits than the screen did.
SMILES,Dicer inh
Nc1nc(-c2cccc3ccccc23)cs1,0.36
Cc1ccc(S(=O)(=O)CCN(CCS(=O)(=O)c2ccc(C)cc2)c2ncccn2)cc1,-0.46
COC(=O)c1cc(Cl)cc(Cl)c1,-0.99
CCOc1cccc(C(c2c[nH]c3ccccc23)c2c[nH]c3ccccc23)c1OC,4*
CCOC(=O)/C(C#N)=C/c1ccc([N+](=O)[O-])s1,-0.25
CCOC(=O)CSC(=Nc1ccccc1)C(C#N)c1nc2ccccc2[nH]1 (stereo not given),-1.5
CCCCOC(=O)C1=C(C)NC2=C(C(=O)CCC2)C1c1ccc(OC)c(Br)c1 (stereo not given),-0.67
Cc1ccc2ncnc(NC3CCCCC3)c2c1,4.7*
Cc1cc(C)c(S(=O)(=O)Nc2cccc3cccnc23)c(C)c1,4.5*
O=C(O)CCCCCCCC(=O)O,0.04
O=C(COc1ccc(SC(F)(F)F)cc1)NNC(=O)NC(=O)c1ccccc1Cl,1.5
CCOc1ccc(S(=O)(=O)Nc2ccc3oc(C)c(C(=O)OCCOC)c3c2)cc1,0.74
CN1CCC(c2cccs2)=N1,1.6
O=S(=O)(/N=C(\NNC(=S)Nc1cc(Cl)ccc1Cl)N1CCCC1)c1ccccc1,2.1
CC(C)Cc1ccc(C(C)C(=O)O/N=C(\N)c2cccc(Cl)c2)cc1 (stereo not given),-0.74
O=C(Nc1nc2ccccc2n1CCN1CCOCC1)c1cccc([N+](=O)[O-])c1,0.22
COc1cc(C2C(C(=O)OC3CCCCC3)=C(C)NC3=C2C(=O)CCC3)cc(Cl)c1O (stereo not given),-0.17
CCOc1cc(-c2cc(=O)c3ccccc3o2)ccc1O,-0.81
Cn1c(=O)c2c(nc(Cl)n2Cc2ccc(C(C)(C)C)cc2)n(C)c1=O,16
CCCCCCSc1nnc2[nH]c(=O)cc(N)n12,3.8*
O=C(CCSc1nc(-c2ccc3c(c2)OCO3)cc(C(F)(F)F)n1)NC1CC1,0.49
CC1(C)Cc2ccccc2C2=C(C(=O)N3CCCC3)C(=O)C(=O)N21,-1.3
Cc1ccc(/C(O)=C/C(=O)C(=O)NNC(=O)c2cc(C)nc3ccccc23)cc1,3.2*
O=C(NCc1cccnc1)c1nn2c(c1Cl)NC(c1ccccc1)CC2C(F)(F)F (stereo not given),-1.8
Clc1ccc(-c2nc(NCc3ccco3)c3ccccc3n2)cc1,-1.1
SMILES,Dicer inh
COc1cc(-c2ccc(=O)[nH]n2)ccc1OC(F)F,0.07
O=C(O)/C=C/C(=O)NCc1ccc(F)cc1,-0.86
O=C(Nc1cc(Cl)cc(Cl)c1)Nc1cc(-c2ccco2)[nH]n1,-0.11
Cc1cc(C)c2c(c1)-c1cc(C)nn1C(c1cccc(O)c1)N2 (stereo not given),1.2
Cc1cccc(NC(=O)/C=C/C(=O)O)c1C,0.56
COc1cccc(/C=N/NC(=S)NCCc2ccccc2)c1OC,-1.4
CCOC(=O)c1cc2cc(OCc3ccccc3)ccc2n1C(=O)c1ccccc1C(=O)O,3.1*
Cc1ccc(-c2nnc3c4ccccc4c(C)nn23)cc1S(=O)(=O)NCCN1CCOCC1,2.7
O=C(Nc1cccc(Cl)c1)N1CCc2ccccc2C1,6*
COc1ccccc1-c1noc(CSc2nc(N)cc(=O)[nH]2)n1,2
c1ccc(C2Oc3ccccc3C3CC(c4cccs4)=NN32)nc1 (stereo not given),1.5
Cc1ccc2c(c1)CCCN2C(=O)c1scc(S(=O)(=O)c2ccc(Cl)cc2)c1C,-1.7
COc1ccc(OC)c(S(=O)(=O)Nc2cc(Cl)c3oc(=O)sc3c2)c1,-0.17
COc1cccc(NC2SC(=O)N(c3ccccc3)C2=O)c1 (stereo not given),49*
COc1ccc(C2CC(=O)c3cnn(-c4nc(C)cc(C)n4)c3C2)cc1OC (stereo not given),-0.72
CSc1nc(/C=N\c2nc(C)cc(C)n2)c(O)n1Cc1cccc(Cl)c1,6.3
Cc1cc(NC(=S)NC(C)(C)C)ccc1Br,-0.67
O=[N+]([O-])c1ccc(N2CCCCCCC2)cc1,1.5
O=C(NCc1ccc2c(c1)OCO2)NC1CCCCC1,2.8
Cc1c(Sc2ccc(Cl)cc2)cnn1CCC#N,0.45
O=C1c2cccc3cccc(c23)C(=O)N1CCCC(=O)N1CCc2ccccc21,1.3
Cc1c(S(=O)(=O)c2ccc(Cl)cc2)csc1C(=O)Nc1ccc(N2CCOCC2)c(Cl)c1,-1.9
CCOC(=O)c1c(NC(=O)CN(CC)CC)sc2c1CCCC2=O,1.5
CCCc1cc(Br)c(-n2cccc2)c(Br)c1,-0.21
COc1ccc2nc(SCCO)nc(C)c2c1,-0.7
SMILES,Dicer inh
CCOc1ccc(-c2nc(-c3ccc(C)cc3)no2)cc1OCC,1.8
CCNC(=O)Nc1nc2ccccc2s1,4.4*
CC(C)C[C@H](NC(=O)c1ccc(Cl)cc1Cl)C(=O)O,2.2
C=C1SC(Nc2cc(OC)cc(OC)c2)=NC1(C)C,15*
CCOC(=O)c1c(NC(=O)CC)sc2c1CC(C)(C)OC2,1
Cc1ccccc1S(=O)(=O)Nc1ccc2oc3c(c2c1)CCCC3,3.9*
Cc1onc(-c2ccccc2)c1C(=O)NC1CCCCC1NC(=O)c1c(-c2ccccc2)noc1C (stereo not given),-0.3
Cc1ccc(Oc2coc3cc(O)ccc3c2=O)cc1,0.2
Nc1nc(SCc2ccc(Cl)cc2)n[nH]1,0.27
Fc1ccc(NCn2nnc3cc(Cl)ccc32)cc1,1
Cc1ccc(C2CC(C(F)(F)F)n3nc(C(=O)N4CCN5CCCC5C4)c(Cl)c3N2)cc1 (stereo not given),-1.7
COC(=O)c1cccc(Cn2cnc([N+](=O)[O-])n2)c1,1.1
O=C(CSc1nnc(NC(=O)c2ccc(Cl)c(Cl)c2)s1)Nc1ccc(F)c(F)c1F,-0.34
CC(C)(C)c1ccc(OCC(=N)N)cc1,-2.5
CCN(CC)CC(=O)Nc1cc(C)nn1-c1ccccc1,1.6
CCCn1c(NCc2nc3ccccc3n2C)nc2ccccc21,0.58
O=C1CS/C(=N\N=C\c2ccccc2Cl)N1c1cc(C(F)(F)F)ccc1Cl,0.14
O=C(c1nn2c(c1Cl)NC(c1ccco1)CC2C(F)(F)F)N1CCN(c2ccccc2)CC1 (stereo not given),5.3*
O=c1c(-c2cccc3ccccc23)c(C(F)(F)F)oc2cc(O)ccc12,-0.11
COc1cccc(Nc2nc(C)c([N+](=O)[O-])c(Nc3cccc(OC)c3)n2)c1,0.32
Cc1onc(-c2c(Cl)cccc2Cl)c1NC(=O)OCCOc1ccc(Cl)cc1Cl,-0.91
NC(N)=N/N=C/c1ccc(Cl)cc1Cl,4.5*!
NC(=O)C1CCN(C(=O)CSc2ncccn2)CC1,3.6*
Cc1ccc(S(=O)(=O)Nc2ccc(O)c3ncccc23)cc1,15*
COc1ccc(C2CC(=O)C3=C(C2)Nc2ccccc2NC3c2ccc(F)cc2)cc1 (stereo not given),1.6
COc1ccc(C2Nc3ccccc3NC3=C2C(=O)CC(c2ccccc2)C3)cc1O (stereo not given),1.5
CC1=CCC2C(=O)N(c3ccccc3O)C(=O)C2C1 (stereo not given),-0.99
Cc1ccc(C)c(Oc2coc3cc(OCC(=O)OCC(C)C)ccc3c2=O)c1,1.9
Cc1cc(NC(=O)N(C)C)nn1-c1ccccc1,-2.1
